Data from PubChem BioAssay (EPA / NIEHS).
Several values for one entry are separate records, joined by “and”; a condition that tells them apart may be missing. Equal entries are not always repeated. Records with an inconclusive call do not appear. More than one record can exist for a structure, and the calls need not agree. Activity calls are given as the source filed them. How the source made its calls, unless noted: active means hit-call score of the fitted dose curve at least 0.9, where 1 is the maximum; inactive means score below 0.9.

How the values were obtained:
[1] = BSK_4H_Eotaxin3: BioMAP Diversity Plus: 4H Assay for Eotaxin 3 Biomarker Activity (AID 2283000); conditions: primary human endothelial cells (HUVEC); actives raise or lower the signal;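 further: CCL26 protein level quantified by ELISA in parallel with SRB cytotoxicity check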
Procedure, shortened: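 Human umbilical vein endothelial cells (BSK_4H system) dosed with test chemical; Eotaxin-3 (CCL26) measured by ELISA 24 h after dosing. Bidirectional curve fitting relative to DMSO negative control as baseline.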

[2] = target: human Peroxisome Proliferator-activated Receptor alpha (PPARa), PPARA (gene 5465) (UniProt Q07869); experiment: ATG_PPARa_TRANS: Attagene TRANS-FACTORIAL HepG2 Assay for human Peroxisome Proliferator-activated Receptor alpha (PPARa) (AID 2283001; active means hit-call score of the fitted dose curve at least 0.9, where 1 is the maximum)
Procedure, shortened: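 HepG2 cells transiently transfected with multiplexed GAL4-UAS reporter units and chimeric NR-Gal4 constructs were dosed for 24 h. Reporter mRNA was measured by RT-PCR with fluorescent labelling and capillary electrophoresis; gain of signal fitted against DMSO.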

[3] = target: human Peroxisome Proliferator-activated Receptor delta (PPARd), PPARD (gene 5467) (UniProt Q03181); experiment: ATG_PPARd_TRANS: Attagene TRANS-FACTORIAL HepG2 Assay for human Peroxisome Proliferator-activated Receptor delta (PPARd) (AID 2283002; active means hit-call score of the fitted dose curve at least 0.9, where 1 is the maximum)
Procedure, shortened: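 Multiplexed trans-activation format: HepG2 liver cells expressing exogenous NR-Gal4 chimeras and GAL4-UAS reporters were exposed for 24 h. Reporter mRNA was detected by RT-PCR with capillary electrophoresis fluorescence; activity fitted as gain of signal relative to DMSO.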

[4] = read-out: Intercellular Adhesion Molecule 1 (ICAM1), ICAM1 (gene 3383); experiment: BSK_3C_ICAM1: BioMAP Diversity Plus: 3C Assay for Intercellular Adhesion Molecule 1 (ICAM1) Biomarker Activity (AID 2283003); conditions: primary human endothelial cells (HUVEC); actives raise or lower the signal
Procedure, shortened: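 Primary human umbilical vein endothelial cells in the BioMAP 3C system were exposed to chemicals for 24 h, then ICAM-1 was quantified by ELISA. Activity was fitted bidirectionally against the DMSO negative control baseline.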

[5] = BSK_3C_Proliferation: Cell Proliferation Assessment in the BioMAP Diversity Plus: 3C Assay (AID 2283006); conditions: primary human endothelial cells (HUVEC);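 on AC50: potency may reflect either rise or fall in cell number versus DMSO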
Procedure, shortened: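 Human umbilical vein endothelial cells were grown sub-confluent and exposed to chemical for 48 h, then fixed with 10% TCA and stained with 0.1% sulforhodamine B; absorbance at 560 nm gave relative cell number, fitted bidirectionally against DMSO baseline.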

[6] = target: Peroxisome proliferator-activated receptor gamma (Homo sapiens) (UniProt P37231); experiment: ATG_PPARg_TRANS: Attagene TRANS-FACTORIAL HepG2 Assay for human Peroxisome Proliferator-activated Receptor-gamma (PPARg) (AID 2283007; active means hit-call score of the fitted dose curve at least 0.9, where 1 is the maximum)
Procedure, shortened: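 Multiplexed reporter transcription units in HepG2, 24 h dosing, reporter transcripts quantified by fluorescent RT-PCR and capillary electrophoresis. Increase over DMSO scored.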

[7] = target: Nuclear receptor subfamily 1 group I member 2 (Homo sapiens) (UniProt O75469); experiment: ATG_PXR_TRANS: Attagene TRANS-FACTORIAL HepG2 Assay for human Pregnane X Receptor (PXR) (AID 2283008; active means hit-call score of the fitted dose curve at least 0.9, where 1 is the maximum)
Procedure, shortened: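 HepG2 cells transiently transfected with multiple reporter units, here a PXR-GAL4 chimera driving a GAL4-UAS reporter; 24 h compound exposure. Reporter mRNA measured by RT-PCR, FAM labelling and capillary electrophoresis; gain of signal fitted against DMSO baseline.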

[8] = target: human Retinoic Acid Receptor gamma (RARg), RARG (gene 5916) (UniProt P13631); experiment: ATG_RARg_TRANS: Attagene TRANS-FACTORIAL HepG2 Assay for human Retinoic Acid Receptor gamma (RARg) (AID 2283009; active means hit-call score of the fitted dose curve at least 0.9, where 1 is the maximum)
Procedure, shortened: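 HepG2 cells transiently transfected with multiplexed reporter units expressing chimeric RARg-GAL4 and GAL4-UAS-driven reporters; 24 h compound exposure. Reporter mRNA quantified by RT-PCR with fluorescent labelling and capillary electrophoresis; gain-of-signal fitted relative to DMSO baseline.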

[9] = target: Retinoic acid receptor RXR-alpha (Homo sapiens) (UniProt P19793); experiment: ATG_RXRa_TRANS: Attagene TRANS-FACTORIAL HepG2 Assay for human Retinoid X Receptor alpha (RXRa) (AID 2283012; active means hit-call score of the fitted dose curve at least 0.9, where 1 is the maximum)
Procedure, shortened: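 HepG2 cells transiently transfected with multiplexed GAL4-UAS reporter units and chimeric NR-GAL4 fusions, dosed 24 h. Reporter mRNA measured by RT-PCR, FAM labelling, HpaI digestion and capillary electrophoresis; gain-of-signal fitted relative to DMSO baseline.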

[10] = target: human Retinoid X Receptor beta (RXRb), RXRB (gene 6257) (UniProt P28702); experiment: ATG_RXRb_TRANS: Attagene TRANS-FACTORIAL HepG2 Assay for human Retinoid X Receptor beta (RXRb) (AID 2283013; active means hit-call score of the fitted dose curve at least 0.9, where 1 is the maximum)
Procedure, shortened: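 HepG2 cells transiently transfected with multiplexed reporter units driven by GAL4-UAS and exogenous chimeric NR-Gal4 proteins; treated 24 h. Reporter mRNA measured by RT-PCR, 6-FAM labelling and capillary electrophoresis; gain-of-signal fitted versus DMSO baseline.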

[11] = read-out: E-selectin (Homo sapiens) (UniProt P16581); experiment: BSK_3C_Eselectin: BioMAP Diversity Plus: 3C Assay for Eselectin Biomarker Activity (AID 2283015); conditions: primary human endothelial cells (HUVEC); actives raise or lower the signal;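 on outcome: cell surface E-selectin protein quantified by ELISA 24 h after dosing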
Procedure, shortened: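 E-selectin ELISA readout, fitted bidirectionally relative to DMSO, taken 24 h post-dosing in HUVEC cultures of the 3C system. Overt cytotoxicity tracked with sulforhodamine B staining of parallel wells.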

[12] = read-out: Interleukin-1 alpha (IL1a), IL1A (gene 3552); experiment: BSK_BE3C_IL1a: BioMAP Diversity Plus: BE3C Assay for Interleukin-1 alpha (IL1a) Biomarker Activity (AID 2283016); conditions: primary human bronchial epithelial cells; actives raise or lower the signal
Procedure, shortened: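 Human primary bronchial epithelial cells (BE3C system) were dosed with compound and IL-1a measured by ELISA 24 h later. Activity was fitted bidirectionally against DMSO baseline; cytotoxicity was tracked in parallel cultures by SRB total-protein staining.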

[13] = read-out: Monocyte Chemoattractant Protein-1 (MCP1), CCL2 (gene 6347); experiment: BSK_3C_MCP1: BioMAP Diversity Plus: 3C Assay for Monocyte Chemoattractant Protein-1 (MCP1) Biomarker Activity (AID 2283017); conditions: primary human endothelial cells (HUVEC); actives raise or lower the signal
Procedure, shortened: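 MCP-1 was measured by ELISA 24 h after dosing in primary HUVEC 3C cultures and fitted in both directions relative to DMSO; cytotoxicity was checked by SRB total-protein staining in parallel wells.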

[14] = read-out: Monocyte Chemoattractant Protein-1 (MCP1), CCL2 (gene 6347); experiment: BSK_4H_MCP1: BioMAP Diversity Plus: 4H Assay for Monocyte Chemoattractant Protein-1 (MCP1) Biomarker Activity (AID 2283018); conditions: primary human endothelial cells (HUVEC); actives raise or lower the signal
Procedure, shortened: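 Human umbilical vein endothelial cells (4H system) dosed with chemical; MCP-1 measured by ELISA 24 h after dosing. Bidirectional curve fitting against DMSO negative control as baseline; parallel SRB total-protein staining tracks overt cytotoxicity.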

[15] = read-out: Human Leukocyte Antigen - DR isotype (HLADR), HLA-DRA (gene 3122); experiment: BSK_3C_HLADR: BioMAP Diversity Plus: 3C Assay for Human Leukocyte Antigen - DR isotype (HLADR) Biomarker Activity (AID 2283019); conditions: primary human endothelial cells (HUVEC); actives raise or lower the signal;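 on outcome: ELISA of cell-surface HLA-DR on HUVEC 24 h after dosing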
Procedure, shortened: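 Bidirectional fitting against DMSO was applied to the HLA-DR ELISA signal from human umbilical vein endothelial cells, 24 h post-dose. Cytotoxicity came from parallel SRB total-protein staining; 3C proliferation was counted by SRB at 48 h.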

[16] = target: human RAR-related Orphan Receptor gamma (RORg), RORC (gene 6097) (UniProt P51449); experiment: ATG_RORg_TRANS: Attagene TRANS-FACTORIAL HepG2 Assay for human RAR-related Orphan Receptor gamma (RORg) (AID 2283011; active means hit-call score of the fitted dose curve at least 0.9, where 1 is the maximum)
Procedure, shortened: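 Reporter transcripts from a transfected RORg-GAL4 chimera in HepG2 cells were quantified 24 h after dosing by RT-PCR, 6-FAM labelling, HpaI digestion and capillary electrophoresis; increases over DMSO baseline were fitted.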

[17] = target: human Thyroid Receptor alpha (THRa1), THRA (gene 7067) (UniProt P10827); experiment: ATG_THRa1_TRANS: Attagene TRANS-FACTORIAL HepG2 Assay for human Thyroid Receptor alpha (THRa1) (AID 2283014; active means hit-call score of the fitted dose curve at least 0.9, where 1 is the maximum)
Procedure, shortened: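 Transcripts from GAL4-UAS-driven reporters, measured after 24 h compound exposure by RT-PCR plus capillary electrophoresis of 6-FAM-labeled fragments, were fitted for gain of signal relative to DMSO. Cells: transiently transfected HepG2 expressing NR-Gal4 chimeras.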

[18] = target: human Retinoic Acid Receptor beta (RARb), RARB (gene 5915) (UniProt P10826); experiment: ATG_RARb_TRANS: Attagene TRANS-FACTORIAL HepG2 Assay for human Retinoic Acid Receptor beta (AID 2283004; active means hit-call score of the fitted dose curve at least 0.9, where 1 is the maximum)
Procedure, shortened: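 Induction of reporter mRNA from a chimeric RARb-Gal4 construct was measured by RT-PCR, FAM labelling, HpaI digestion and capillary electrophoresis. Measurements followed 24 h compound treatment of transiently transfected human HepG2 liver cells, with DMSO as baseline.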

[19] = target: Retinoic acid receptor alpha (Homo sapiens) (UniProt P10276); experiment: ATG_RARa_TRANS: Attagene TRANS-FACTORIAL HepG2 Assay for human Retinoic Acid Receptor alpha (RARa) (AID 2283005; active means hit-call score of the fitted dose curve at least 0.9, where 1 is the maximum)
Procedure, shortened: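 HepG2 cells transiently transfected with multiple reporter units expressing chimeric RARα-GAL4 fusion, with GAL4-UAS-driven reporters. After 24 h compound exposure, reporter mRNA induction quantified by RT-PCR and capillary electrophoresis with fluorescent labeling; gain-of-signal fitted relative to DMSO control.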

[20] = target: human RAR-related Orphan Receptor beta (RORb), RORB (gene 6096) (UniProt Q92753); experiment: ATG_RORb_TRANS: Attagene TRANS-FACTORIAL HepG2 Assay for human RAR-related Orphan Receptor beta (RORb) (AID 2283010; active means hit-call score of the fitted dose curve at least 0.9, where 1 is the maximum)
Procedure, shortened: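 HepG2 cells were transiently transfected with multiplexed GAL4-UAS reporter units expressing chimeric nuclear receptor–GAL4 proteins, then dosed for 24 h. Reporter mRNA was quantified by RT-PCR with fluorescent labelling and capillary electrophoresis; gain of signal was fitted relative to DMSO.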

Sequence of human Retinoic Acid Receptor gamma (RARg), RARG (gene 5916) (P13631 whole entry, looked up, the tested form may be a part): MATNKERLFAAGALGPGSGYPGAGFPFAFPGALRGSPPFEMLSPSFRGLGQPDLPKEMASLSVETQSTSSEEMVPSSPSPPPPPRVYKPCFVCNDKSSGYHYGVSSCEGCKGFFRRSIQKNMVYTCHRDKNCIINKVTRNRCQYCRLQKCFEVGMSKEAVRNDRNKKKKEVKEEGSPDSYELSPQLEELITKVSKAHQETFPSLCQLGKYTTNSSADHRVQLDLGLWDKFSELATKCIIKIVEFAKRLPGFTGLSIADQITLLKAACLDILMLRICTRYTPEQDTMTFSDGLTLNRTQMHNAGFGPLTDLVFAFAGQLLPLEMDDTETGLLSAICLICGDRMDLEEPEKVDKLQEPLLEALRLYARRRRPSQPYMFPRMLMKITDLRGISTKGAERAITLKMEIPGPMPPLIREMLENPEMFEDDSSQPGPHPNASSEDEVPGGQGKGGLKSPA
Sequence of human RAR-related Orphan Receptor gamma (RORg), RORC (gene 6097) (P51449 whole entry, looked up, the tested form may be a part): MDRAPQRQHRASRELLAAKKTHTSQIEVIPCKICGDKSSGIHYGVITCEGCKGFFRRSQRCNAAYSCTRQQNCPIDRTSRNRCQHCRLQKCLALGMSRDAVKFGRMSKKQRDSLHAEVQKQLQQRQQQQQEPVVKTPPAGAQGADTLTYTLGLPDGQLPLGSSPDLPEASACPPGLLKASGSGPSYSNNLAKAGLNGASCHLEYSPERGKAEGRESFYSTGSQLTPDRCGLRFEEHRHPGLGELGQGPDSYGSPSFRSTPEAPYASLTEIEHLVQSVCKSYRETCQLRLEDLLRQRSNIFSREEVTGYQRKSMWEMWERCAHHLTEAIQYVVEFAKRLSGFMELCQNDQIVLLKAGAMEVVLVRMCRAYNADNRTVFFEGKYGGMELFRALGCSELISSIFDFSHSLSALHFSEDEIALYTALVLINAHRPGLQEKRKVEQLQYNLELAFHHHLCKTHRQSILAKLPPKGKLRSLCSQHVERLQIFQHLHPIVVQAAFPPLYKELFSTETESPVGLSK
Sequence of Retinoic acid receptor RXR-alpha (Homo sapiens) (P19793 whole entry, looked up, the tested form may be a part): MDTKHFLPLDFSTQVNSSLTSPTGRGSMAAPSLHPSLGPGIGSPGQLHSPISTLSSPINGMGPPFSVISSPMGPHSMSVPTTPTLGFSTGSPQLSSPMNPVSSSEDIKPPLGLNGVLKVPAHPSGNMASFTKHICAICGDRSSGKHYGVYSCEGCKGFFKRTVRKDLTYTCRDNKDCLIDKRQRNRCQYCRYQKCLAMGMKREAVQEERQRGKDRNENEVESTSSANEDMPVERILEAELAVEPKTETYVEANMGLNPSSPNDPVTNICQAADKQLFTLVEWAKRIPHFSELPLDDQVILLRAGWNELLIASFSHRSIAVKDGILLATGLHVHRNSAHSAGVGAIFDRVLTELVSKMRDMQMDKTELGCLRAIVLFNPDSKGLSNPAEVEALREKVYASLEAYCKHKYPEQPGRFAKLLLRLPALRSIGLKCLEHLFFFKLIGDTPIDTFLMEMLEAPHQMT
Sequence of Peroxisome proliferator-activated receptor gamma (Homo sapiens) (P37231 whole entry, looked up): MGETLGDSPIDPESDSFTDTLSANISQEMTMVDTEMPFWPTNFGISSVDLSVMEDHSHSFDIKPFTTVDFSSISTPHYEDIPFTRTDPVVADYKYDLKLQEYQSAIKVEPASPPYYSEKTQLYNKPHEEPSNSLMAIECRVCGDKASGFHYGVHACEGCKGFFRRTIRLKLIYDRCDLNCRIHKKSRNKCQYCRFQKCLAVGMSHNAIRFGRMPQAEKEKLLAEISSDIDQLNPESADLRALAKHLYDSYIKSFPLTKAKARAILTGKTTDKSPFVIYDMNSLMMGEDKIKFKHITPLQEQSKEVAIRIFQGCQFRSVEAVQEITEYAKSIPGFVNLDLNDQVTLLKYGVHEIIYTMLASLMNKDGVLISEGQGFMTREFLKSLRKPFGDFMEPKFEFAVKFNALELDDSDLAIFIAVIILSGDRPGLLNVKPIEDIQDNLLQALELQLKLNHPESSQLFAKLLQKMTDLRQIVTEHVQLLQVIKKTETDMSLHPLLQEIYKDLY
Sequence of human Peroxisome Proliferator-activated Receptor alpha (PPARa), PPARA (gene 5465) (Q07869 whole entry, looked up, the tested form may be a part): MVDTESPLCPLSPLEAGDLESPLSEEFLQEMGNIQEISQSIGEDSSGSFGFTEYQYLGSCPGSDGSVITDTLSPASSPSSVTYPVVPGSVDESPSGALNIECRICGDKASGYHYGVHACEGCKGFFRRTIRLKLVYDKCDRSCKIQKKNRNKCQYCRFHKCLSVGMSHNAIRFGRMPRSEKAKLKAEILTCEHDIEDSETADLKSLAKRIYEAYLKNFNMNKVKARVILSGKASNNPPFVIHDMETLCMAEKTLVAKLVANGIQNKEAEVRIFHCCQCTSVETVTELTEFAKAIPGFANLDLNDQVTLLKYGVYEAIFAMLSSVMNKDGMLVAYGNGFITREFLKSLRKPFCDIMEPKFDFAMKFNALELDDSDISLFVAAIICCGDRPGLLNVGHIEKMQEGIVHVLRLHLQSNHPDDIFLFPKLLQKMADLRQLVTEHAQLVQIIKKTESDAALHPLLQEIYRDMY
Sequence of human Peroxisome Proliferator-activated Receptor delta (PPARd), PPARD (gene 5467) (Q03181 whole entry, looked up, the tested form may be a part): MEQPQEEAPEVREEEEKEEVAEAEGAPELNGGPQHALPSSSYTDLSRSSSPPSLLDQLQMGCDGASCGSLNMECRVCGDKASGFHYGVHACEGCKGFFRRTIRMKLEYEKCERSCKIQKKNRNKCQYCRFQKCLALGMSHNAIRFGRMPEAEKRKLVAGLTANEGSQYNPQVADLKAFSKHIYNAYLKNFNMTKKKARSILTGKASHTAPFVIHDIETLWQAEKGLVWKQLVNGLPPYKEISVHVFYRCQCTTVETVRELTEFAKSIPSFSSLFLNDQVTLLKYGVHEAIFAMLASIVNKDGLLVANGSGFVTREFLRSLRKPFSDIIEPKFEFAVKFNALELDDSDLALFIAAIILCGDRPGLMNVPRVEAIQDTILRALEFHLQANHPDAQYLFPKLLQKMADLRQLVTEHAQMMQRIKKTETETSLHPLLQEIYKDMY
Sequence of E-selectin (Homo sapiens) (P16581 whole entry, looked up): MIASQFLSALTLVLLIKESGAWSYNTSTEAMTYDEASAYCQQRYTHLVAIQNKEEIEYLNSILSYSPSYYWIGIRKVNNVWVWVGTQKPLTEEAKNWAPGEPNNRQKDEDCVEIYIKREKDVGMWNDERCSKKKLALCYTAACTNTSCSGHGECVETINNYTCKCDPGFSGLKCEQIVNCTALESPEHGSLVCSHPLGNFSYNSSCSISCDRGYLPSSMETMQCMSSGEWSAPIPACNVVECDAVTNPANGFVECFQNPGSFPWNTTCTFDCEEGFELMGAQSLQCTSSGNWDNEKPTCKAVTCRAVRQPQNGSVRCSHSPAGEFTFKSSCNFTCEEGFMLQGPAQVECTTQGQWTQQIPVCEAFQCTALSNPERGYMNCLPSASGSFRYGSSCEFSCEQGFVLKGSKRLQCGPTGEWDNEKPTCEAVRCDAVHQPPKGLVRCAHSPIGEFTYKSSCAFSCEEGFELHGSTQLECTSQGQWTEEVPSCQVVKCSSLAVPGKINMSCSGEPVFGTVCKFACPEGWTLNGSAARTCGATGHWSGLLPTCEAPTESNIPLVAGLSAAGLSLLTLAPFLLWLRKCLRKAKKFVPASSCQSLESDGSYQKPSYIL
Sequence of human Retinoid X Receptor beta (RXRb), RXRB (gene 6257) (P28702 whole entry, looked up, the tested form may be a part): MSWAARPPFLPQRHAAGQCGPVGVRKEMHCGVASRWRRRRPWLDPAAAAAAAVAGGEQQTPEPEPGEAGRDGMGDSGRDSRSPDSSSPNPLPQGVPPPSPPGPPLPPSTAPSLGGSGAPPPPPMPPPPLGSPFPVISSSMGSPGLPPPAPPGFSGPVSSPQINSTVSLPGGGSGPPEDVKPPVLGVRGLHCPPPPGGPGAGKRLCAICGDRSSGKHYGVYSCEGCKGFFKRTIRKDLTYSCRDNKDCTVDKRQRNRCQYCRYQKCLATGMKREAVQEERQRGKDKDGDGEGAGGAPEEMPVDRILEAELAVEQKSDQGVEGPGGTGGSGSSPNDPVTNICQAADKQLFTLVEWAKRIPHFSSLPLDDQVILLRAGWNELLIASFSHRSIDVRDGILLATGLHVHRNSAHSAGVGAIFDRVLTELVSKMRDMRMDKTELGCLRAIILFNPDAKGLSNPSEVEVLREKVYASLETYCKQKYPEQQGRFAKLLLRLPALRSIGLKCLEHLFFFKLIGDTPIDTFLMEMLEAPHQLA
Sequence of human Retinoic Acid Receptor beta (RARb), RARB (gene 5915) (P10826 whole entry, looked up, the tested form may be a part): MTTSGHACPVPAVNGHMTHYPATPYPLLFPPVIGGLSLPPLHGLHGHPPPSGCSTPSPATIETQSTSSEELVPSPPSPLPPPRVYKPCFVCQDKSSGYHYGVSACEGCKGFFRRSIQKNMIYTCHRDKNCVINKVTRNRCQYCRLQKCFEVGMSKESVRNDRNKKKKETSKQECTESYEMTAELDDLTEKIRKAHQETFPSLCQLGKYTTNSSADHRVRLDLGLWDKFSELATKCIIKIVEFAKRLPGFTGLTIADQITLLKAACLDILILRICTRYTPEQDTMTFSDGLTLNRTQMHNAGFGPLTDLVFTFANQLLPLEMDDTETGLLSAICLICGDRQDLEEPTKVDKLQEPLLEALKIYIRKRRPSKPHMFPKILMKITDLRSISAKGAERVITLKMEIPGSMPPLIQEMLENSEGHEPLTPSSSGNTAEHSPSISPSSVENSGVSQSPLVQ
Sequence of Nuclear receptor subfamily 1 group I member 2 (Homo sapiens) (O75469 whole entry, looked up, the tested form may be a part): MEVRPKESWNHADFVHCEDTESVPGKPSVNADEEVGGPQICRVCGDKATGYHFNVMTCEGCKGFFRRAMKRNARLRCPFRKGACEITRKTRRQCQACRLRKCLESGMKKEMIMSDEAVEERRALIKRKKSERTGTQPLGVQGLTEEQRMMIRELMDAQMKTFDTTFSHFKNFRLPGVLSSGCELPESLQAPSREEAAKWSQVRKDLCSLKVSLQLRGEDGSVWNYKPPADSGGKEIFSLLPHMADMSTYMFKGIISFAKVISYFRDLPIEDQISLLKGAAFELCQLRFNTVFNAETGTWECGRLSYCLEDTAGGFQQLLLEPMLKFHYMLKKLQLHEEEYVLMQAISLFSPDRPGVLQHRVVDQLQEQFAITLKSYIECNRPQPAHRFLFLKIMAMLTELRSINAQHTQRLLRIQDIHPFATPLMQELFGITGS

**Q.** Which results are given for `OCCCC(F)(F)C(F)(F)C(F)(F)F`?
**A.** outcome [1]: inactive; outcome [2]: inactive; outcome [3]: inactive; outcome [4]: inactive; outcome [5]: inactive; outcome [6]: inactive; outcome [7]: inactive; outcome [8]: inactive; outcome [9]: inactive; outcome [10]: inactive; outcome [11]: inactive; outcome [12]: inactive; outcome [13]: inactive; outcome [14]: inactive; outcome [15]: inactive

**Q.** With `O=C(O)C=C(C(F)(F)F)C(F)(F)F` as the compound, how does the outcome [1] read?
**A.** inactive

**Q.** What about the outcome [2] of the same compound?
**A.** inactive

**Q.** And the outcome [3]?
**A.** inactive

**Q.** And the outcome [4]?
**A.** inactive

**Q.** What about the AC50 [5] of the same compound?
**A.** 27 µM (active)

**Q.** What about the outcome [5] of the same compound?
**A.** inactive

**Q.** What about the outcome [6] of the same compound?
**A.** inactive

**Q.** What about the outcome [8] of the same compound?
**A.** inactive

**Q.** What about the outcome [16] of the same compound?
**A.** inactive

**Q.** And the outcome [9]?
**A.** inactive

**Q.** And the outcome [10]?
**A.** inactive

**Q.** What about the outcome [17] of the same compound?
**A.** inactive

**Q.** What about the AC50 [11] of the same compound?
**A.** 15.3 µM (active) and 5.95 µM (active)

**Q.** What about the outcome [12] of the same compound?
**A.** inactive

**Q.** And the outcome [13]?
**A.** inactive

**Q.** What about the outcome [14] of the same compound?
**A.** inactive

**Q.** And the AC50 [15]?
**A.** 30 µM (active) and 47.7 µM (active)

**Q.** Which outcome [1] does the source give for `O=C(O)C(F)(OC(F)(F)C(F)(OC(F)(F)C(F)(OC(F)(F)C(F)(F)C(F)(F)F)C(F)(F)F)C(F)(F)F)C(F)(F)F` (centres undefined) here?
**A.** inactive

**Q.** And the outcome [2]?
**A.** inactive

**Q.** What about the outcome [3] of the same compound?
**A.** inactive

**Q.** And the outcome [4]?
**A.** inactive

**Q.** What about the outcome [18] of the same compound?
**A.** inactive

**Q.** And the outcome [19]?
**A.** inactive

**Q.** And the outcome [5]?
**A.** inactive

**Q.** And the outcome [6]?
**A.** inactive

**Q.** What about the outcome [8] of the same compound?
**A.** inactive

**Q.** And the outcome [20]?
**A.** inactive

**Q.** And the outcome [16]?
**A.** inactive

**Q.** What about the outcome [9] of the same compound?
**A.** inactive

**Q.** And the outcome [11]?
**A.** inactive

**Q.** And the outcome [12]?
**A.** inactive

**Q.** What about the outcome [13] of the same compound?
**A.** inactive

**Q.** And the outcome [14]?
**A.** inactive

**Q.** And the outcome [15]?
**A.** inactive
